IL-2 act = activators of IL-2 | IL-2 activation reporter assay, cell-based qHTS; stimulated with anti-CD3/CD4/CD28 beads; in transgenic mouse T cells | activation, % (series mostly up to about 46 µM) | 0.065% of 360,000 active; in the data active = activation above about 50%; inconclusive = mostly about 30% to 49%; also: 0% is about no effect
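Unstimulated transgenic mouse T cells preincubated 60 min with compound, then stimulated with anti-CD3/anti-CD4-coated beads plus anti-CD28 for 18 h at 37 degrees C. IL-2 response read as EGFP and DsRed fluorescence by plate cytometry.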
Integrin act MD = activates integrin-mediated alleviation for muscular dystrophy. alpha7betagal myoblasts, beta-gal FDG fluorescence, 48 h. Potency, µM (doses to about 38.3 µM), for the others: top-dose activation, usual class: activators. 0.064% of 350,000 active;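 also: potency is read from the fitted curve at half-maximal effect; 100% = response of the positive control SU9516; nearly all actives have a fitted effect of over 60% in size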
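alpha7betagal+/- myoblasts (passage 13, 250/well) treated 48 h at 37C with compounds at 1:260 dilution of DMSO stock. Lysed, then beta-galactosidase activity read as FDG fluorescence (ex 480/em 540) after 30 min, with pre-read for autofluorescence.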
Nrf2 ARE act = Nrf2 pathway activation; AREc32 ARE-luciferase reporter (MCF7-derived line), luminescence, 24 h; Potency, µM (top dose mostly 46.1 µM), for inactives: at the top dose activation, usual class: activators; 0.31% of 410,000 active; also: potency is read from the fitted curve at half-maximal effect; % of control where 0% means no effect; nearly all actives have a fitted effect of over 65% in size
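For detection, Steady-Glo was added and plates sat 30 min at RT; before that, AREc32_Fluc cells grown overnight in OPTI-MEM/5% FBS had been treated with 23 nL compound for 24 hr at 37 deg C.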
uPA generation = cell surface uPA generation inhibition | cell surface uPA generation assay, qHTS | Potency, µM (highest dose often 38.3 µM), for the others: at the highest dose activity change, negative = inhibition, most hits filed as inhibitors | 0.31% of 330,000 active | AID 540303; active = well fitted inhibition curve with a large enough effect; inconclusive = small, poorly fitted or top-dose-only effect; inactive = no such curve, though single readings can be large or run the other way; tested in mouse RAW 264.7 cells; also: potency is read from the fitted curve at half-maximal effect; % is scaled to controls: 0 for no effect and ±100 for the full control effect; nearly all actives have a fitted effect of over 55% in size
12-LOX inh = blocks human arachidonate 12S-lipoxygenase | P18054 | purified 12hLO, xylenol orange hydroperoxide absorbance | Potency, µM (top dose mostly 108 µM), without a hit: at the highest dose activity change, negative = inhibition, actives largely listed as inhibitors | 1.1% of 580,000 active | AID 1671190; also: potency is read from the fitted curve at half-maximal effect; % is scaled to controls: 0 for no effect and ±100 for the full control effect
Target sequence (P18054 whole entry, looked up): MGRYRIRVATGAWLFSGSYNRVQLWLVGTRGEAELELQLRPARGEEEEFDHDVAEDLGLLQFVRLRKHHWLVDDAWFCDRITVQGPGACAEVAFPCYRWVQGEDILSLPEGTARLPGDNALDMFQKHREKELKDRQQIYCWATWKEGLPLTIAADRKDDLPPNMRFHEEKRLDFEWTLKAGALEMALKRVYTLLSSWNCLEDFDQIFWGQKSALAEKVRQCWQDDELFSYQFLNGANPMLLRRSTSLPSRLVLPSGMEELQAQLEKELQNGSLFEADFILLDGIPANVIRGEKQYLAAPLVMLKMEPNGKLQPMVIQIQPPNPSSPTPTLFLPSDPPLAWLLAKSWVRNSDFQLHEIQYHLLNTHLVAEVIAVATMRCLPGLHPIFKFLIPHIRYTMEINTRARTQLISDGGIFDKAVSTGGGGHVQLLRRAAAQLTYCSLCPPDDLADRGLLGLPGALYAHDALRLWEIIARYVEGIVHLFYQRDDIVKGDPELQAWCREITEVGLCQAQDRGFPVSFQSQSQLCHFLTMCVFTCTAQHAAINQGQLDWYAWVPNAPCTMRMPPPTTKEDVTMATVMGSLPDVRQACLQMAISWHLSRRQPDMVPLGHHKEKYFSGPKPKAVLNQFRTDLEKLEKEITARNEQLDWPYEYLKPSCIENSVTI
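Purified human 12hLO (150 nM final) in 25 mM Hepes, 0.01% Triton X-100, pH 7.0 was preincubated 15 min at room temperature with compound. Then 40 uM arachidonic acid was added, 30 min. Hydroperoxide was read by Fe-XO absorbance ratio 573/405 nm.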
* hit, by the source's call; ? = inconclusive; nt = not tested or not shown; ! = not confirmed by another sample; [ ] = remark or other dose. Shown are actives, neighbours in structure and some others; about 1.5% of the full set was active somewhere. Unless noted, calls follow the shape of the dose curve; as a rule, active = well fitted curve in the direction sought with a large enough effect; inconclusive = small, poorly fitted or top-dose-only effect, or another doubt; inactive = no such curve, though single readings can be large; an effect the other way counts as inactive or inconclusive.

SMILES	IL-2 act	Integrin act MD	Nrf2 ARE act	uPA generation	12-LOX inh
Cc1cc(Cl)ccc1OCCCc1n[nH]c(=S)n1C	nt	nt	nt	nt	22.4µM*
COc1ccc(NC(=O)c2nc3ccccc3nc2N2CCOCC2)cc1Cl	nt	nt	nt	nt	9.9%
C=C(C)CSC1=C(C#N)C(c2ccccc2Cl)CC(=O)N1 (configuration not stated)	0.2	0.0%	-0.5%	-2.4%	22.4µM*
CCCOC(=O)C[N+](C)(C)CCOC1CC2CCC1(C)C2(C)C (configuration not stated)	-3.9	-10.4%	-0.3%	-7.0%	14.0%
COc1ccc(NS(=O)(=O)c2ccc(NC(=S)NC(=O)c3ccc(Br)cc3)cc2)nn1	-2.0	14.2%	0.1%	3.5%	25.1µM*
O=Cc1ccc(C(=O)OCC(=O)N2CCCC2)cc1	0.9	2.51µM*	0.3%	nt	-0.4%
CC(C)c1cccc(C(C)C)c1OC(=O)NC(=O)c1c(F)cccc1F	-4.9	4.2%	-0.7%	-16.1%	-14.9%
COC(=O)c1ccc(C2c3[nH]c4ccccc4c3C[C@H]3C(=O)N(C)CC(=O)N23)cc1 (some centres not stated)	-0.3	0.0%	0.1%	-4.2%	-13.0%
N#C/C(=C\c1ccc(O)c(O)c1)C(=O)Nc1ccccc1	0.2	nt	6.0%	?	50.1µM*
CC1CCC(C(C)C)C(OC(=O)Cn2c(-c3ccccc3)[n+](C)c3ccccc32)C1 (configuration not stated)	-0.7	-8.6%	2.4%	4.47µM*!	-27.8%
CCc1nc2c(OCc3cccc(Cl)c3)cccn2c1N(C)C(C)=O	54.6*	nt	7.9%	nt	0.1%
COc1ccc(-c2nc(NC(=O)c3cc(OC)c(OC)c(OC)c3)sc2C)cc1	nt	nt	nt	nt	44.7µM*
O=C(Nc1ncccc1O)c1ccc(NS(=O)(=O)c2ccc3[nH]c(=O)[nH]c3c2)cc1	0.8	?	?	-3.2%	2.6%
Cn1cc(C(C(=O)O)N2CCN(CCc3ccncc3)CC2)c2cc(C(=O)O)ccc21 (configuration not stated)	nt	nt	nt	nt	2.6%
COC(=O)c1cc(-c2c(C)oc3cc(OC(C)C)ccc3c2=O)c(C)o1	-1.7	-9.0%	3.4%	3.7%	-28.1%
O=C(O)c1ccccc1-c1ccccc1C(=O)Nc1ccc(-c2nc3cc(Cl)ccc3o2)cc1	0.1	32.3%	8.4%	-2.6%	44.7µM*
Cc1ccc(/C=C/C(=O)c2ccc(C)o2)o1	nt	nt	nt	nt	-60.8%
O=C(O)C1CCc2nnc(C3CCN(C(=O)c4ccccc4)C3)n21 (configuration not stated)	nt	nt	nt	nt	2.3%[6.33 µM]
Cc1nnc(SCC(=O)Nc2cc(S(=O)(=O)N3CCOCC3)ccc2C)s1	3.1	2.5%	0.2%	3.9%	-0.2%
CCc1c(C)sc(NC(=O)C2CC2)c1C#N	nt	nt	nt	nt	28.2µM*
COC1CCN(C(=O)c2ccnc(-c3nnc4ccc(N5CCOCC5)nn34)c2)CC1	nt	nt	nt	nt	100µM*
CSc1ccc(/C=N/Nc2nc(C)cc(C)n2)cc1	0.6	-9.6%	0.1%	3.5%	1.6%
C=C(c1cccc2ccccc12)P(=O)(O)O	0.5	20.6%	-0.5%	10.4%	12.6µM*
CCOC(=O)c1ccc(N=c2sc(C(=O)OC)cc(=O)n2CCCN2CCOCC2)cc1	0.7	-36.0%	?	?	-18.7%
C/C(=N\N(Cc1ccccc1)c1ccccc1)c1cccnc1	0.0	-6.7%	3.5%	7.3%	?
SMILES	IL-2 act	Integrin act MD	Nrf2 ARE act	uPA generation	12-LOX inh
O=C(c1ccc2c3n(nc2c1)-c1ccccc1CO3)N1CCCCC1	-0.4	-3.8%	0.0%	4.47µM*	5.3%
CC(C)(C)NC(=S)NC(=O)C12CCC3CC(CC(C3)C1)C2	-0.1	2.2%	-0.1%	0.8%	31.6µM*
Cc1noc(C)c1COc1ccccc1C(=O)NNC(=O)c1ccccc1F	-1.5	4.1%	10µM*	-0.8%	34.4%
C=CCc1cccc(CNc2cnc3ccccc3c2)c1O	-1.1	-27.1%	11.7%	?	7.94µM*
O=C(Cc1cccc(F)c1)N1CCCN(c2cc(-c3ccc(Cl)cc3)[nH]n2)CC1	nt	nt	nt	nt	6.0%
O=C(CSc1nc2ccccc2n1CCc1ccccc1)c1ccc(O)c(O)c1	-0.3	-20.1%	4.0%	-11.6%	25.1µM*
O=C(COC(=O)Cn1cnc2ccccc21)Nc1cc2c(cc1Cl)C(=O)c1ccccc1C2=O	-3.6	-9.8%	-1.3%	5.01µM*	-19.8%

From PubChem BioAssay
